Rab9 prom act = qHTS Assay for Rab9 Promoter Activators; Huh7 Rab9 promoter-luciferase reporter, luminescence, 24 h; Potency, µM (doses to about 9.22 µM), inactives show at the highest dose activation, negative = inhibition, actives largely listed as activators; 320,000 compounds, 2.8% hits; also: % of control where 0% means no effect; nearly all actives have a fitted effect of over 60% in size
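Steps: seed 1500 Huh7 Rab9-luc cells per well, rest 2 h at 37 °C; add compound in DMSO; incubate 24 h; add luciferase reagent, 10 min ambient; read luminescence.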
FLuc counter = qHTS profiling assay for firefly luciferase inhibitor/activator using purifed enzyme and Km concentrations of substrates (counterscreen for miR-21 project); purified FLuc, Km substrates, luminescence inhibition; Potency, µM (top dose mostly 57.5 µM), without a hit: at the highest dose activity change, negative = inhibition, actives largely listed as inhibitors; 360,000 compounds, 6.9% hits; Luciferin 4-monooxygenase (Photinus pyralis), P08659;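 also: plate controls were vehicle for no effect and reference inhibitor for full effect; nearly all actives have a fitted effect of over 55% in size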
Target sequence (P08659 whole entry, looked up): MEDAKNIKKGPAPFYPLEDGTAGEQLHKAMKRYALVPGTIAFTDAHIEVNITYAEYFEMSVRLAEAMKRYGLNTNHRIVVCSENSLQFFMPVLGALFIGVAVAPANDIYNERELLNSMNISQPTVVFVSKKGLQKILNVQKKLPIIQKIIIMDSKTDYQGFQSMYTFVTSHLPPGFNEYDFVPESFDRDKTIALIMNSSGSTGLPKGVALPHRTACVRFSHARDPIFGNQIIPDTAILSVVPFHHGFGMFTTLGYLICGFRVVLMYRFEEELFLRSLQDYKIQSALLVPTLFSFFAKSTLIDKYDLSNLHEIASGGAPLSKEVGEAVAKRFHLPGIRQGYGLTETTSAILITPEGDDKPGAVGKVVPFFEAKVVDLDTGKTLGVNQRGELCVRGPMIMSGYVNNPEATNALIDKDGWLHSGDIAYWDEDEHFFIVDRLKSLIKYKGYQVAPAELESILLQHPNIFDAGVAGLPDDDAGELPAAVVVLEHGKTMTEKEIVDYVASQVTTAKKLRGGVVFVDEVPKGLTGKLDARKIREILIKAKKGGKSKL
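Purified P. pyralis luciferase (10nM final) with 10uM D-luciferin and 10uM ATP (Km levels) in 50mM Tris acetate pH 7.5, 10mM Mg acetate, 0.01% Tween-20, 0.05% BSA; qHTS 6-point titration, ~60 µM downward; luminescence read.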
ELG1 repair inh = qHTS screen for small molecules that inhibit ELG1-dependent DNA repair in human embryonic kidney (HEK293T) cells expressing luciferase-tagged ELG1 | HEK293T ELG1-luciferase reporter, luminescence, 16 h; DNA damage induced by 5-fluorouridine | Potency, µM (highest dose often 46.1 µM), without a hit: at the top dose activity change, negative = inhibition, most hits filed as inhibitors | 330,000 compounds, 2.3% hits | AID 504467, 2011; also: % is scaled to controls: 0 for no effect and ±100 for the full control effect; nearly all actives have a fitted effect of over 55% in size
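In this reporter screen, reduction of luminescence relative to DMSO vehicle indicated activity. Compounds and 5-fluorouridine were added together to 2,000 cells per well, incubated for 16 hr at 37 °C, then developed with ONE-Glo.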
NPC1 prom act = qHTS Assay for NPC1 Promoter Activators; Potency, µM (series often up to 9.22 µM), for inactives: at the top dose activation, usual class: activators; 320,000 compounds, 2.4% hits; Huh7 NPC1 promoter luciferase reporter, 24 h; also: % of control where 0% means no effect; nearly all actives have a fitted effect of over 60% in size
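Huh7 cells stably carrying NPC1 promoter–luciferase, plated in Opti-MEM with 10% FBS for 2 h, were exposed to compound in DMSO for 24 h at 37 °C; luciferase reagent was added for 10 min and luminescence read.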
ELG1 genotoxic = qHTS screen for small molecules that induce genotoxicity in human embryonic kidney (HEK293T) cells expressing luciferase-tagged ELG1. HEK293T ELG1-luciferase reporter, luminescence, 16 h. 330,000 compounds, 1.3% hits. AID 504466, 2011. Potency, µM (highest dose often 46 µM), for the others: at the top dose activity change, positive = activation, usual class: activators; also: % of control where 0% means no effect; nearly all actives have a fitted effect of over 60% in size
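DMSO vehicle served as control against compound-treated ELG1-luciferase HEK293T cells; exposure lasted 16 hr at 37 °C and 5% CO2, followed by ONE-Glo luminescence detection after 30 min.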
SMN2 splice up = qHTS Assay for Enhancers of SMN2 Splice Variant Expression; HEK293 SMN2-luciferase splicing reporter, luminescence, 30-36 h; Potency, µM (titrated, usually from 46.1 µM), for the others: at the highest dose activity change, positive = activation, usual class: activators; 210,000 compounds, 2.8% hits; AID 1458, 2008; also: % of control where 0% means no effect; nearly all actives have a fitted effect of over 55% in size
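qHTS luciferase splicing reporter: luminescence rises when SMN2 exon 7 is included in transfected HEK293 cells. Compound exposure lasted 30-36 h at 37C, with 4.5 mM final sodium butyrate as control, followed by a ONE-Glo read.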
Active calls of the source: *; ? = inconclusive; . = not tested or not shown. The list is not random: actives were taken first. Their share in the collection is about 9.2%. Calls follow the shape of the dose curve; as a rule, active = well fitted curve in the direction sought with a large enough effect; inconclusive = small, poorly fitted or top-dose-only effect, or another doubt; inactive = no such curve, though single readings can be large; an effect the other way counts as inactive or inconclusive. Potency is read from the fitted curve at half-maximal effect.

SMILES	Rab9 prom act	FLuc counter	ELG1 repair inh	NPC1 prom act	ELG1 genotoxic	SMN2 splice up
O=C(N/N=C/c1ccccn1)c1ccc(Cl)c(Cl)c1	2%	?	?	0%	21µM*	.
O=C(c1ccc2nc(N3CCCCC3)sc2c1)N1CCN(Cc2ccc3c(c2)OCO3)CC1	-2%	-13%	?	11%	23µM*	-64%
O=S1(=O)CCC(N=Nc2c(O)n(Cc3ccccc3)c3ccccc23)C1 (configuration not stated)	-4%	4%	0%	-1%	-1%	.
NC(=O)C1CCN(c2nc(-c3ccc(N4CCCCC4)nc3)cs2)CC1	.	4.8µM*	.	.	.	.
CCCCOC(=O)/C=C\C(=O)NC(N)=O	-33%	3%	10%	-4%	0%	.
CCNC(=O)CN(Cc1ccccc1)S(=O)(=O)c1ccccc1	0%	8%	0%	0%	23µM*	0%
CCCN1C=CC(=C/C=C(\C#N)C(=O)OCC)C=C1	4µM*	6µM*	?	4µM*	?	14µM*
N#CCn1cc(/C=N/NC(=O)c2cc3c(ccc4ccccc43)o2)c2ccccc21	-5%	?	-22%	-13%	-3%	.
COc1cc(/C=C2\C(=O)NN(c3ccccc3)C2=O)cc([N+](=O)[O-])c1O	9%	?	1%	-4%	7%	3%
Cc1cccc(-n2ccnc2SCC(=O)Nc2nccs2)c1	3.5µM*	?	?	?	15%	.
Cc1ccc(C(=O)OCC(=O)NC2CCCCC2)cc1S(=O)(=O)N1CCCCC1	-3%	0%	10%	-6%	0%	.
COc1ccccc1N(C)S(=O)(=O)c1ccc(Cl)c(C(=O)NC2=NCCS2)c1	?	-3%	-10%	-5%	0%	17%
CCCCN(C)S(=O)(=O)c1ccc(C(=O)Nc2nnc(C3=COCCO3)o2)cc1	1%	?	15µM*	-2%	-13%	-40%
Clc1ccc(N=c2ssnc2Cl)nc1	2%	-3%	1%	2%	-2%	.
Cc1ccc(-c2cc3nc(C)cc(C)n3n2)cc1	1.8µM*	2.7µM*	?	3.5µM*	5.2µM*	13µM*
CC(=O)c1ccc(S(=O)(=O)Nc2cccc(-c3ccc(N4CCCCC4)nn3)c2)cc1	.	1.5µM*	.	.	.	.
O=C(Nc1ccc2oc(-c3ccccc3)nc2c1)c1ccncc1	7%	-14%	?	6%	-9%	-61%
CCN1CCN(C(=O)c2cc3c(OC)c(OC)c(OC)cc3[nH]2)CC1	2%	-7%	?	0%	4%	.
Cc1cnc(C(=O)Nc2ccc(C(=O)N(C)C3CCCCC3)cc2)cn1	6%	1%	12%	0%	1%	-9%
Cc1cc(N)n(-c2ccccc2)n1	3%	0%	14%	2%	1%	0%
Cc1ccc(OCCOc2cccc(Br)c2)c([N+](=O)[O-])n1	?	?	?	?	?	18µM*
Cc1cc(NC(=O)CCCSc2nc(-c3ccco3)cc(C(F)(F)F)n2)n(-c2ccccc2)n1	0%	6%	16µM*	-12%	-7%	-41%
CC1(C)CC(=O)c2c(oc3ccc(NS(=O)(=O)c4cccc5cccnc45)cc23)C1	-8%	3%	?	-11%	-5%	.
O=C(OCC(=O)c1ccc(Cl)s1)c1cncc(Br)c1	.	.	-2%	.	-1%	.
COc1ccc2c(=O)c3c(=O)n(CCc4ccccc4)c(C(C)C)nc3oc2c1	-8%	1%	-27%	-5%	-2%	.
COC(=O)c1ccc(NC(=O)c2cccc(N3C(=O)C4C5C=CC(C6CC56)C4C3=O)c2)cc1 (configuration not stated)	11%	?	?	15%	?	.
